# Laboratory results reported in article PMC5540273 (PLoS ONE, 2017).
# Legend:
# Details in all cases: concentration: 1 μM, replicates: in singlicate; n = 1
# STK36 = tested on: STK36
# STK39 = tested on: STK39
# SYK = tested on: SYK
# SgK110 = tested on: SgK110
# TAK1 = tested on: T1, TAK1
# T1 construct: gene MAP3K7
# TAOK1 = tested on: TAOK1
# TAOK2 = tested on: TAOK2
# TAOK3 = tested on: TAOK3
# TBK1 = tested on: TBK1
# TEC = tested on: TEC
# TESK1 = tested on: TESK1
# TGFBR1 = tested on: TGFBR1
# TGFBR2 = tested on: TGFBR2
# TIE1 = tested on: TIE1
# TIE2 = tested on: T2, TIE2
# T2 construct: gene TEK
# TLK1 = tested on: TLK1
# TLK2 = tested on: TLK2
# TNIK = tested on: TNIK
# TNK1 = tested on: TNK1
# TNK2 = tested on: TNK2
# 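Also: KINOMEscan kinase panel screen.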
smiles,measurement,setting,value
Cl.NC(=O)c1cccc(Nc2nccc(Nc3ccc(Oc4c(Cl)cccc4Cl)c(Cl)c3)n2)c1 [GW659009],%Inh,STK36,0%
same,%Inh,STK39,0%
same,%Inh,SYK,0%
same,%Inh,SgK110,0%
same,%Inh,TAK1,1%
same,%Inh,TAOK1,9%
same,%Inh,TAOK2,0%
same,%Inh,TAOK3,8%
same,%Inh,TBK1,0%
same,%Inh,TEC,0%
same,%Inh,TESK1,0%
same,%Inh,TGFBR1,0%
same,%Inh,TGFBR2,29%
same,%Inh,TIE1,33%
same,%Inh,TIE2,0%
same,%Inh,TLK1,0%
same,%Inh,TLK2,0%
same,%Inh,TNIK,0%
same,%Inh,TNK1,36%
same,%Inh,TNK2,0%
O=C(Nc1ccccc1F)NC1CCN(c2ccnc(Nc3ccc(F)cc3)n2)CC1 [GSK1379800],%Inh,STK36,0%
same,%Inh,STK39,0%
same,%Inh,SYK,0%
same,%Inh,SgK110,0%
same,%Inh,TAK1,0%
same,%Inh,TAOK1,0%
same,%Inh,TAOK2,0%
same,%Inh,TAOK3,0%
same,%Inh,TBK1,8%
same,%Inh,TEC,0%
same,%Inh,TESK1,17%
same,%Inh,TGFBR1,36%
same,%Inh,TGFBR2,0%
same,%Inh,TIE1,6%
same,%Inh,TIE2,7%
same,%Inh,TLK1,0%
same,%Inh,TLK2,0%
same,%Inh,TNIK,0%
same,%Inh,TNK1,0%
same,%Inh,TNK2,15%
c1ccc(-c2cnc3nccnn23)cc1 [AH20685],%Inh,STK36,0%
same,%Inh,STK39,0%
same,%Inh,SYK,26%
same,%Inh,SgK110,0%
same,%Inh,TAK1,0%
same,%Inh,TAOK1,0%
same,%Inh,TAOK2,0%
same,%Inh,TAOK3,0%
same,%Inh,TBK1,0%
same,%Inh,TEC,0%
same,%Inh,TESK1,0%
same,%Inh,TGFBR1,0%
same,%Inh,TGFBR2,0%
same,%Inh,TIE1,0%
same,%Inh,TIE2,0%
same,%Inh,TLK1,0%
same,%Inh,TLK2,0%
same,%Inh,TNIK,0%
same,%Inh,TNK1,9%
same,%Inh,TNK2,0%
COc1cc(Nc2nccc(-c3c(-c4cccc(NC(=O)c5c(F)cccc5F)c4)nn4ccccc34)n2)cc(OC)c1OC [GSK323521],%Inh,STK36,19%
same,%Inh,STK39,8%
same,%Inh,SYK,28%
same,%Inh,SgK110,0%
same,%Inh,TAK1,28%
same,%Inh,TAOK1,0%
same,%Inh,TAOK2,0%
same,%Inh,TAOK3,0%
same,%Inh,TBK1,3%
same,%Inh,TEC,21%
same,%Inh,TESK1,36%
same,%Inh,TGFBR1,0%
same,%Inh,TGFBR2,17%
same,%Inh,TIE1,67%
same,%Inh,TIE2,46%
same,%Inh,TLK1,6%
same,%Inh,TLK2,0%
same,%Inh,TNIK,0%
same,%Inh,TNK1,0%
same,%Inh,TNK2,1%
C[C@@H]1CC[C@@H](C(=O)Nc2ccccc2)CN1c1cc(-c2ccc3c(N)n[nH]c3c2)nc(N)n1 [GSK2286062],%Inh,STK36,0%
same,%Inh,STK39,0%
same,%Inh,SYK,30%
same,%Inh,SgK110,0%
same,%Inh,TAK1,0%
same,%Inh,TAOK1,0%
same,%Inh,TAOK2,0%
same,%Inh,TAOK3,10%
same,%Inh,TBK1,17%
same,%Inh,TEC,0%
same,%Inh,TESK1,29%
same,%Inh,TGFBR1,0%
same,%Inh,TGFBR2,0%
same,%Inh,TIE1,0%
same,%Inh,TIE2,22%
same,%Inh,TLK1,0%
same,%Inh,TLK2,4%
same,%Inh,TNIK,0%
same,%Inh,TNK1,0%
same,%Inh,TNK2,0%
Cc1cccc(Nc2nc(N[C@H]3CCNC3)ncc2C(N)=O)c1.Cl [GSK2197149],%Inh,STK36,10%
same,%Inh,STK39,9%
same,%Inh,SYK,81%
same,%Inh,SgK110,0%
same,%Inh,TAK1,90%
same,%Inh,TAOK1,39%
same,%Inh,TAOK2,0%
same,%Inh,TAOK3,5%
same,%Inh,TBK1,18%
same,%Inh,TEC,0%
same,%Inh,TESK1,23%
same,%Inh,TGFBR1,0%
same,%Inh,TGFBR2,0%
same,%Inh,TIE1,0%
same,%Inh,TIE2,0%
same,%Inh,TLK1,20%
same,%Inh,TLK2,0%
same,%Inh,TNIK,78%
same,%Inh,TNK1,47%
same,%Inh,TNK2,6%
O=C(Nc1n[nH]c2nc(-c3ccc(O)cc3)ccc12)C1CC1 [SB-710363],%Inh,STK36,15%
same,%Inh,STK39,18%
same,%Inh,SYK,25%
same,%Inh,SgK110,0%
same,%Inh,TAK1,21%
same,%Inh,TAOK1,98.9%
same,%Inh,TAOK2,79%
same,%Inh,TAOK3,95.9%
same,%Inh,TBK1,19%
same,%Inh,TEC,0%
same,%Inh,TESK1,0%
same,%Inh,TGFBR1,0%
same,%Inh,TGFBR2,0%
same,%Inh,TIE1,0%
same,%Inh,TIE2,11%
same,%Inh,TLK1,18%
same,%Inh,TLK2,0%
same,%Inh,TNIK,95.1%
same,%Inh,TNK1,0%
same,%Inh,TNK2,0%
COc1cccc(C(=O)Nc2cccc(Oc3ccc4nc(NC(=O)C5CC5)cn4n3)c2)c1,%Inh,STK36,0%
same,%Inh,STK39,0%
same,%Inh,SYK,12%
same,%Inh,SgK110,0%
same,%Inh,TAK1,0%
same,%Inh,TAOK1,34%
same,%Inh,TAOK2,58%
same,%Inh,TAOK3,0%
same,%Inh,TBK1,48%
same,%Inh,TEC,9%
same,%Inh,TESK1,0%
same,%Inh,TGFBR1,0%
same,%Inh,TGFBR2,40%
same,%Inh,TIE1,84%
same,%Inh,TIE2,67%
same,%Inh,TLK1,4%
same,%Inh,TLK2,0%
same,%Inh,TNIK,54%
same,%Inh,TNK1,48%
same,%Inh,TNK2,5%
O=C(NC1CCN(c2ccnc(Nc3ccc(F)cc3)n2)C1)c1cc2ccccc2s1 (stereo not shown) [GSK1379716],%Inh,STK36,0%
same,%Inh,STK39,4%
same,%Inh,SYK,42%
same,%Inh,SgK110,0%
same,%Inh,TAK1,0%
same,%Inh,TAOK1,0%
same,%Inh,TAOK2,0%
same,%Inh,TAOK3,0%
same,%Inh,TBK1,20%
same,%Inh,TEC,16%
same,%Inh,TESK1,31%
same,%Inh,TGFBR1,39%
same,%Inh,TGFBR2,0%
same,%Inh,TIE1,24%
same,%Inh,TIE2,0%
same,%Inh,TLK1,7%
same,%Inh,TLK2,0%
same,%Inh,TNIK,1%
same,%Inh,TNK1,0%
same,%Inh,TNK2,21%
CC(C)c1nc(-c2cccc(NS(=O)(=O)c3c(F)cccc3F)c2F)c(-c2ccnc(Nc3ccc(N4CCOCC4)nc3)n2)s1 [GSK2008607],%Inh,STK36,100%
same,%Inh,STK39,48%
same,%Inh,SYK,85%
same,%Inh,SgK110,0%
same,%Inh,TAK1,76%
same,%Inh,TAOK1,10%
same,%Inh,TAOK2,71%
same,%Inh,TAOK3,19%
same,%Inh,TBK1,51%
same,%Inh,TEC,85%
same,%Inh,TESK1,100%
same,%Inh,TGFBR1,86%
same,%Inh,TGFBR2,77%
same,%Inh,TIE1,91.2%
same,%Inh,TIE2,99.1%
same,%Inh,TLK1,22%
same,%Inh,TLK2,0%
same,%Inh,TNIK,63%
same,%Inh,TNK1,100%
same,%Inh,TNK2,99.6%
Cn1cc(-c2[nH]c3cc(NC(=O)[C@H](N)C4CCCCC4)cc4c3c2C=NNC4=O)cn1,%Inh,STK36,0%
same,%Inh,STK39,59%
same,%Inh,SYK,55%
same,%Inh,SgK110,92.1%
same,%Inh,TAK1,52%
same,%Inh,TAOK1,0%
same,%Inh,TAOK2,0%
same,%Inh,TAOK3,0%
same,%Inh,TBK1,82%
same,%Inh,TEC,43%
same,%Inh,TESK1,15%
same,%Inh,TGFBR1,0%
same,%Inh,TGFBR2,66%
same,%Inh,TIE1,83%
same,%Inh,TIE2,42%
same,%Inh,TLK1,8%
same,%Inh,TLK2,1%
same,%Inh,TNIK,91.9%
same,%Inh,TNK1,68%
same,%Inh,TNK2,48%
